Data taken from PubChem BioAssay (NCI).
This is part of a sample that, as a whole, favours compounds with a hit. Of some 83,000 tested, about 20% had one in any assay.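 Activity criterion: percent growth below 10, measured after cells in 96-well plates were exposed to a single compound concentration for 48 hours.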 A number with no mark means an inactive call. Calls of active or inactive are those of the source.

What was measured:
Assay in all cases: NCI-60 one-dose screen, 48 h (100 = growth as untreated, 0 = no growth, -100 = all killed)
Details in all cases: 10 µM unless noted
[1] = test system: HCT-15 colon
[2] = test system: HT29 colon
[3] = test system: SNB-75 CNS
[4] = test system: SNB-19 CNS
[5] = test system: U251 CNS
[6] = test system: PC-3 prostate
[7] = test system: SK-MEL-5 melanoma
[8] = test system: UACC-62 melanoma
[9] = test system: LOX IMVI melanoma
[10] = test system: SK-MEL-28 melanoma

Row | SMILES | growth [1] | growth [2] | growth [3] | growth [4] | growth [5] | growth [6] | growth [7] | growth [8] | growth [9] | growth [10]
1 | COc1cc(C2CC(c3ccc(Cl)cc3)=NN2C(C)=O)ccc1Oc1ccnc2cc(Cl)ccc12 (stereo not given) | 91.9% | 28.2% | 33.2% | 70.7% | 43.8% | 58.3% | 67.8% | 60.5% | 37.9% | 55.1%
2 | CC[C@]1(O)C[C@H]2CN(CCc3c([nH]c4ccccc34)C(C(=O)OC)(c3cc4c(cc3OC)N(C)[C@H]3[C@@](O)(C(=O)OC)[C@H](OC(C)=O)[C@]5(CC)[C@@H]6C[C@@H]6CN6CC[C@]43[C@@H]65)C2)C1 (stereo not given in full) | 19.5% | 7.29% (active) | -14.6% (active) | 24% | 13.7% | 18.9% | -80.1% (active) | 14.5% | 5.88% (active) | 53.7%
3 | CC(=O)Oc1c(Cl)c(Cl)c(Cl)c(Cl)c1Cl | 95% | 99.9% | 80.1% | 96.3% | 94.7% | 91.1% | 102% | 88% | 93.1% | 104%
4 | O=C(CC(=O)c1cccc(Cl)c1)c1cccc(Cl)c1 | 25.9% | 34.7% | 75.3% | 31.3% | 16.7% | 33.3% | 36.8% | 27.2% | 33.2% | 56%
5 | N=c1nc(N2CCCCC2)cc(N)n1O | 97% | 107% | 93.5% | 99.8% | 101% | 103% | 94.8% | 104% | 110% | 111%
6 | Nc1nc(NC2CC2)cc(-c2cccc(Cl)c2Cl)n1 | 25% | 13.6% | 39.2% | 59.1% | 39.1% | 64.6% | 46.5% | 36.1% | 40.7% | 68.7%
7 | CC(C)OC1OC(OC(C)C)C(OC(C)C)OC1OC(C)C (stereo not given) | 98.1% | 95.8% | 99% | 90.9% | 90.3% | 91.8% | 110% | 85.9% | 102% | 106%
8 | CCN(CC)C(=O)O/N=C(/C)c1ccccc1 | 110% | 102% | 83% | 99.6% | 89.7% | 98.6% | 94.2% | 99.1% | 91.1% | 97.9%
9 | N=C(N)c1ccc(NCCNc2ccc(C(=N)N)cc2)cc1 | 90.6% | 103% | 101% | 116% | 89.8% | 123% | 82% | 81.8% | 86.8% | 114%
10 | Nc1nc(N)c2cc(NCc3ccc(Cl)c(Cl)c3)ccc2n1 | -80% (active) | -76.3% (active) | -97.1% (active) | -85.6% (active) | -94.5% (active) | -88.7% (active) | -97.5% (active) | -84% (active) | -80.4% (active) | -94.1% (active)
11 | S=C(S)Oc1cccc2cccnc12 | 105% | 98% | 87% | 107% | 105% | 84.7% | 110% | 96.4% | 98.9% | 109%
12 | CCN(CC)CCCC(C)Nc1ccnc2ccc(Oc3ccccc3)cc12 (stereo not given) | 49.6% | 38.6% | 73.2% | 89.4% | 63.5% | 84.9% | -89% (active) | 31.7% | 36.4% | -6.8% (active)
13 | COc1ccc(Oc2nc(Nc3ccc(N4CCOCC4)cc3)ncc2NC(=O)Nc2cccc(OC)c2)cc1 | 84% | 54.2% | 80.1% | 72% | 48.8% | 48.4% | 22.5% | 46.8% | 76.7% | 61.4%
14 | Oc1c(C(Nc2cccc3ccccc23)c2ccccc2)ccc2cccnc12 (stereo not given) | 28.1% | 29.3% | 72.2% | 51.7% | 20.6% | 38.1% | 43.9% | 14.7% | 15.3% | 57.6%
15 | CN1C2CCC1/C(=C\c1ccc(F)cc1)C(=O)/C2=C/c1ccc(F)cc1 | 38.7% | 15.5% | 59.6% | 55.7% | 16.2% | 34.5% | 40.1% | 26.4% | 28.2% | 73%
16 | COc1cc(-c2nc(-c3ccc(-c4nc5ccc(F)cc5[nH]4)cc3)no2)cc(OC)c1OC | 19.4% | 9.19% (active) | 76.6% | 73.1% | 46.1% | 6.63% (active) | 20.7% | 20.9% | 24.8% | 60.6%
17 | CC1OC(n2c3ccccc3c3c4c(c5c6ccccc6[nH]c5c32)C(=O)N(CCN[C@H]2CCC[C@@H]2N)C4=O)CC(O)C1O (stereo not given in full) | 82.6% | 12.9% | 24.1% | 17% | 14.5% | 16.8% | 23.7% | 42.1% | 20.3% | 68.6%
18 | CN(C)c1ccc(C2(Cl)c3ccccc3N(C)c3ccccc32)cc1 | 64.5% | 12.1% | 71.2% | 45.5% | 1.47% (active) | 7.45% (active) | 79.9% | 35.2% | 27.6% | 52.4%
19 | Cc1[nH]c2ccccc2c1C1=CC(=O)C=CC1=O | 74.6% | 105% | 82.8% | 93% | 72.4% | 79.3% | 85.6% | 75.9% | 79.1% | 104%
20 | Cc1ccc(C(CN(C)C)C(=O)c2ccccc2)cc1 (stereo not given) | -12.1% (active) | -34.3% (active) | 54.1% | 85.7% | 41.7% | 32.9% | 64.1% | 6.99% (active) | -6.07% (active) | 50.7%
21 | Cn1cnc([N+](=O)[O-])c1S(=O)(=O)Oc1ccccc1 | 55% | 88.7% | 103% | 102% | 90.5% | 86.5% | 99.6% | 99.4% | 59.5% | 106%
22 | CCCCCCCCN(CCCCCCCC)C(=O)CCl | 96.1% | 114% | 95.4% | 97.5% | 101% | 85.6% | 88.6% | 82.9% | -63.3% (active) | 110%
23 | Clc1nnc2c3ccccc3ccn12 | 99.9% | 113% | 82.2% | 110% | 102% | 93% | 97.7% | 102% | 109% | 119%
24 | COc1cc2c(=O)n(CCCN(C)C)c3c4cc[nH]c4ncc3c2cc1OC | 54.7% | 16.2% | 47.9% | 36.6% | 35.1% | 32.8% | 80.9% | 54.5% | 25.3% | 89.9%
25 | Cc1ccc(C)c(NC(=O)c2sc3c(=O)[nH]cnc3c2C)c1 | 49.8% | 34.9% | 81.1% | 91.7% | 86.1% | 83.4% | 74.4% | 61.1% | 85% | 89.3%
